# This is one part of a sample in which the strongest signals are shown more often than they occur.
# What was measured:
# Test in all cases: glycan array binding signal (z-score within array); higher = stronger binding
# Settings in all cases: glycan notation: IUPAC condensed, linker removed
# [1] = biological target: GlcNAc(b1-2)[GlcNAc(b1-4)]Man(a1-3)[GlcNAc(b1-2)Man(a1-6)]Man(b1-4)GlcNAc(b1-4)GlcNAc
# In short: (§1)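 From the Consortium for Functional Glycomics database, 3228 arrays were curated, keeping only those whose protein sequence was available. Binding is given as a within-array Z-score averaged across arrays sharing a protein sequence and across linkers. Negative Z-scores can be read as non-binding.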
# GlcNAc(b1-3)Gal(b1-4)Glc = biological target: GlcNAc(b1-3)Gal(b1-4)Glc
# In short: as §1
# GlcNAc(b1-4)GlcNAc = biological target: GlcNAc(b1-4)GlcNAc
# In short: as §1
# [2] = biological target: GlcNAc(b1-4)[GlcNAc(b1-6)]GalNAc
# In short: as §1
# [3] = biological target: Man(a1-2)Man(a1-2)Man(a1-3)Man
# In short: as §1
# [4] = biological target: Man(a1-2)Man(a1-3)[Man(a1-2)Man(a1-6)]Man(a1-6)[Man(a1-2)Man(a1-2)Man(a1-3)]Man
# In short: as §1
# Neu5Ac(a2-3)Gal = biological target: Neu5Ac(a2-3)Gal
# In short: as §1
# [5] = biological target: Neu5Ac(a2-3)Gal(b1-3)GlcNAc(b1-2)Man(a1-3)[Neu5Ac(a2-3)Gal(b1-3)GlcNAc(b1-2)Man(a1-6)]Man(b1-4)GlcNAc(b1-4)GlcNAc
# In short: as §1
# [6] = biological target: Neu5Ac(a2-3)Gal(b1-3)[Fuc(a1-4)]GlcNAc(b1-3)Gal(b1-4)[Fuc(a1-3)]GlcNAc
# In short: as §1
# Neu5Ac(a2-3)Gal(b1-4)Glc = biological target: Neu5Ac(a2-3)Gal(b1-4)Glc
# In short: as §1
# [7] = biological target: Neu5Ac(a2-3)[Neu5Ac(a2-6)]GalNAc
# In short: as §1
# Neu5Ac(b2-6)GalNAc = biological target: Neu5Ac(b2-6)GalNAc
# In short: as §1
binder,measurement,setting,value
FimA (Actinomyces oris) (protein) MHHHHHHSSGVDLGTENLYFQSNAETPNYGNIKTDATGSLVIHKHLTGGGKDIGTPTGTAQNADDKGPAVEGVVFTAYPITDINLKDPAGWDTISNLSRTGVPDSACANPAAPTLGAHQFGTPKVSPATTKEGLATITEMPVQAYLVCETTTPGDIVQKAKPFVVTIPHPNTAAGADGQWIYDVNVYPKNEAIDVDKTIQAQKLNGYGVGSLIKFPVESTAPTLDAKSFYKYFQLKDTLDERLSEVTATDVSLEGTPLQPTDYKVETKQQTVTVTFTAEGLKKIKAAPGKKVSAVFQGKVTKAGNGAITNRAQVISDTLYAEQPPTPETPPTDPENPPTSDEVISRWGDLSIKKVDTHQQGQTKAGLQGAQFQLYKAKNAYANTCSNEKEGAPIAINGQTTLTTDAQGAIDIKGLFISDSIDGADRDNQVNAMERCYVLVETKAPAGYVLPAGNGAATPVKVKAGEETTDNVTVENTKQSVPGLPLTG,glycan array binding signal (z-score),[1],-0.403
same,glycan array binding signal (z-score),GlcNAc(b1-3)Gal(b1-4)Glc,-0.311
same,glycan array binding signal (z-score),GlcNAc(b1-4)GlcNAc,-0.621
same,glycan array binding signal (z-score),[2],-0.564
same,glycan array binding signal (z-score),[3],4.88
same,glycan array binding signal (z-score),[4],-0.88
same,glycan array binding signal (z-score),Neu5Ac(a2-3)Gal,-0.143
same,glycan array binding signal (z-score),[5],-0.233
same,glycan array binding signal (z-score),[6],0.196
same,glycan array binding signal (z-score),Neu5Ac(a2-3)Gal(b1-4)Glc,-0.06
same,glycan array binding signal (z-score),[7],0.518
same,glycan array binding signal (z-score),Neu5Ac(b2-6)GalNAc,-0.85

# Source: the supplement of paper PMC8728848
